TWEAK-Fn14 inh – inhibitors of TWEAK-Fn14 interaction signaling; inhibition, % at 10 µM; TWEAK-stimulated Fn14 reporter cells, luciferase luminescence, 8 h; hit rate 2% among 360,000; in the data active = inhibition above about 50%
LGR2 antag – inhibitors of bursicon-induced Drosophila LGR2 receptor cAMP signaling. hit rate 0.35% among 380,000. inhibition, % at 9.99 µM. HEK293 LGR2, CRE-luciferase, bursicon-stimulated, 4 h;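 active = drop in luminescence signal, shown as inhibition above about 50% in the replicate tests, limit read from the data, passing the limit was not always enough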;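 also: agonist challenge used bursicon conditioned medium at about half maximal strength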
TROY NFkB inh – blocks TROY-dependent signaling in reporter cells. hit rate 0.98% among 360,000. Q293 LMP1-TROYcd NF-kB luciferase reporter, 4 h. inhibition, % at 10 µM. AID 1347056;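 active = compounds whose plate-normalised and pattern-corrected inhibition of the luciferase reporter signal at the single screening dose is 50% or more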
EWS-Fli block – EWS/Fli transcriptional activity inhibition | A673 NR0B1-luciferase reporter, viability-normalised | hit rate 0.67% among 350,000 | inhibition, % at 12.6 µM | AID 651661;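 active = mean inhibition of at least 50% after viability correction, with every replicate also passing that limit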;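 also: firefly luciferase signal divided by Alamar Blue viability fluorescence both relative to DMSO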
EBV LMP1 NFkB – inhibitors of Epstein-Barr LMP1-induced NF-kappaB reporter; LMP1-induced NF-kappaB luciferase reporter cells, luminescence; inhibition, % at 12.5 µM; hit rate 0.69% among 350,000; AID 504558; in the data active = inhibition above about 41%
Numbers stand for hits; – = inactive; · = no result given. Shown are actives, neighbours in structure and some others; about 2.5% of the full set was active somewhere.

SMILES	TWEAK-Fn14 inh	LGR2 antag	TROY NFkB inh	EWS-Fli block	EBV LMP1 NFkB
Nc1c(C(=O)NCc2ccco2)c2nc3ccccc3nc2n1CCc1ccccc1F	–	·	54	·	–
COc1cc(/C=N/NC(N)=S)cc(Br)c1OCc1ccccc1F	64	–	–	·	–
CN1CCN(C(=O)C[C@@H]2C[C@@H]3c4cc(NC(=O)Nc5ccc(C(F)(F)F)cc5)ccc4O[C@@H]3[C@H](CO)O2)CC1	·	–	·	–	·
CCOc1ccc(-c2nc(CSCC(=O)NC3CCN(Cc4ccccc4)CC3)c(C)o2)cc1	–	–	–	59	–
COc1ccc(N2C(=O)C(Cl)=C(NCc3ccccc3)C2=O)cc1	–	·	–	·	65
O=C(CN1C(=O)c2ccccc2C1=O)NNC1=NS(=O)(=O)c2ccccc21	–	–	–	–	42
Cc1ccc(S(=O)(=O)Nc2ccc3c(c2)C(=O)N([C@H](C)CO)C[C@@H](C)[C@H](CN(C)S(=O)(=O)c2ccccc2)O3)cc1	·	–	·	–	·
COc1cc(C(=O)NC(=S)Nc2ccc(Cc3ccncc3)cc2)cc(OC)c1OC	–	–	–	–	–
COc1ccc(/C=N/n2cnc3c([nH]c4ccc(C)cc43)c2=O)cc1CN1CCCC1	–	–	–	59	–
FC(F)(F)c1cc(CCN2CCNC[C@@H]2CC2CCCCC2)cc(C(F)(F)F)c1	–	–	–	55	–
O=C(O)c1ccc(Nc2nc3ccccc3nc2NS(=O)(=O)c2cccs2)cc1	–	–	–	·	–
C[C@H]1CN([C@@H](C)CO)C(=O)Cc2cc(NC(=O)Nc3ccc(C(F)(F)F)cc3)ccc2O[C@H]1CN(C)S(=O)(=O)c1cn(C)cn1	·	–	·	54	·
C[C@H](CO)N1C[C@H](C)[C@H](CN(C)S(=O)(=O)c2ccccc2)Oc2c(NC(=O)Nc3ccc(C(F)(F)F)cc3)cccc2C1=O	·	–	·	–	·
COc1ccc(NC(=O)Nc2ccc3c(c2)[C@@H]2C[C@@H](CC(=O)NC4CCCCC4)O[C@H](CO)[C@@H]2O3)cc1	·	–	·	–	·
C[C@H](CO)N1C[C@H](C)[C@H](CN(C)C(=O)Nc2ccc3c(c2)OCO3)OCCCC[C@H](C)Oc2ccc(NS(=O)(=O)c3ccc(Cl)cc3)cc2C1=O	·	–	·	–	·
COC(=O)c1c(C)oc2ccc(N(C(=O)Oc3ccccc3)S(=O)(=O)c3ccc(Cl)c([N+](=O)[O-])c3)cc12	–	·	–	·	–
Cc1ccc([C@H]2C(C(=O)O)=CC[C@@H](c3ccc(Cl)c(Cl)c3)N2S(=O)(=O)c2ccc(C)cc2)cc1	–	–	57	–	–
Cc1sc(N=Nc2ccc(N(C)C)cc2)[n+]([O-])c1C	61	–	63	–	–
C[C@@H]1CN([C@H](C)CO)C(=O)c2cc(NC(=O)Cc3ccccc3)ccc2O[C@@H](C)CCCCO[C@@H]1CN(C)C(=O)Nc1cccc2ccccc12	·	–	·	–	·
COc1ccc2c3c([nH]c2c1)[C@@H](CO)N(C(=O)c1cnccn1)CC31CN(C(=O)c2cnccn2)C1	·	–	·	–	·
O=C(NNC(=O)c1cc2ccccc2cc1O)c1cccs1	–	–	–	–	–
COc1ccc(C(=O)N2CCCc3ccccc32)cc1Br	–	·	–	–	–
COc1ccc(Cc2nc3ccc(C(=O)NCCc4ccncc4)cc3o2)cc1OC	–	–	–	–	–
Cc1ccc(S(=O)(=O)N(C)C[C@H]2Oc3ccc(NS(=O)(=O)c4cccs4)cc3CC(=O)N([C@H](C)CO)C[C@@H]2C)cc1	·	–	·	–	·
O=C(CCCN1C(=O)/C(=C/c2ccccc2Cl)SC1=S)N1CCCC1	58	–	–	–	–
SMILES	TWEAK-Fn14 inh	LGR2 antag	TROY NFkB inh	EWS-Fli block	EBV LMP1 NFkB
CC(=O)NCCc1ccc(C(=O)COC(=O)c2ccco2)cc1	56.3	–	–	–	–
Oc1ccc(-c2csc(Nc3ccccn3)n2)cc1	–	–	–	–	–
CNC[C@H]1OCCCC[C@@H](C)Oc2ccc(NC(=O)Nc3ccc(F)cc3)cc2C(=O)N([C@@H](C)CO)C[C@H]1C	·	–	·	–	·
CCOC(=O)/C=C/C(=O)Nc1cc(S(=O)(=O)Nc2ccc(OC)cc2)ccc1N1CCOCC1	56.4	–	–	–	–
Cc1noc(C)c1COc1ccccc1C(=O)N1CCN(c2cccc(Cl)c2)CC1	–	–	–	–	–
C[C@@H](NC(=O)[C@H]1[C@H](CO)[C@H]2Cn3c(cccc3=O)[C@@H]1N2C(=O)C1CC1)c1ccccc1	·	–	·	–	·
CCCNC(=O)N1CC2(CCN(Cc3cccc(OC)c3)CC2)c2c(n(C)c3cc(OC)ccc23)[C@@H]1CO	·	–	·	–	·
O=C(COc1ccccc1)OCC(=O)N1CCCc2ccccc21	–	–	60	–	–
O=C(CN1CCC(C(=O)c2ccc(Cl)cc2)CC1)Nc1ccc2c(c1)OCCO2	62.1	·	–	·	–
CCC1=Nc2cc(C(=O)NCc3ccco3)ccc2Sc2ccccc21	–	–	–	·	–
O=S(=O)(Nc1ccc2c(c1)OCO2)c1cccs1	–	·	–	·	–
CCCCNC(=O)Cn1cnc2c(cnn2-c2ccc(C)cc2)c1=O	–	–	–	–	–
COc1cc([C@@H]2c3cc4c(cc3[C@H](O)[C@H]3COC(=O)[C@H]23)OCO4)cc(OC)c1OC	–	–	–	72	–
Cc1ccc(S(=O)(=O)Nc2ccc3c(c2)CC(=O)N([C@H](C)CO)C[C@@H](C)[C@H](CN(C)Cc2ccc(C(=O)O)cc2)O3)cc1	·	–	·	–	·
CC(=O)N(C)C[C@H]1[C@@H](c2ccc(-c3cccc(C#N)c3)cc2)[C@@H](CO)N1C(C)=O	·	–	·	·	·
CO[C@@H]1CN(C)C(=O)c2ccc(NC(=O)c3cnccn3)cc2OC[C@@H](C)N(CCc2ccccc2)C[C@H]1C	·	–	·	–	·
C[C@@H]1CN([C@H](C)CO)C(=O)Cc2cc(NC(=O)CCC(F)(F)F)ccc2O[C@@H]1CN(C)S(C)(=O)=O	·	–	·	–	·
O=C(/C(N=Nc1cccc(C(F)(F)F)c1)=C(/O)c1cccs1)C(F)(F)F	56.8	·	–	–	–
Cc1c(C(=O)Nc2ccc(F)cc2)oc2ccc(S(=O)(=O)N3CCC4(CC3)OCCO4)cc12	53.5	·	–	·	–
N#CC1=C(N)Oc2ccc3ccccc3c2C1c1cccnc1 (stereo not given)	–	–	–	54.4	–
CN(C)CCNc1cccc2sc3ccc(O)cc3c(=O)c12	–	–	–	–	·
COc1ccc(OC)c2[nH]c(=O)c(CCNC(=O)c3ccc(S(=O)(=O)N4CCCCC4)cc3)cc12	–	–	–	·	–
C[C@@H]1CCCCO[C@H](CN(C)C(=O)Nc2ccccc2)[C@@H](C)CN([C@H](C)CO)C(=O)c2cc(NC(=O)c3ccncc3)ccc2O1	·	–	·	–	·
CC(C)C[C@H]1CNC(=S)N1CC1CCCN1C[C@H](Cc1ccccc1)N1C[C@H](Cc2ccc(O)cc2)N(CC2CCCCCC2)C1=S (stereo not given in full)	–	–	–	–	–
CC(Oc1ccc(Br)cc1)c1nc2c3ccccc3nc(=S)n2[nH]1 (stereo not given)	–	–	–	–	–
Cc1cc(-c2csc(Nc3ccccn3)n2)ccc1F	51	–	–	–	–
O=c1[nH]c(=O)n(-c2ccc(F)cc2)c2c1C(C(F)(F)F)(C(F)(F)F)N=C(c1ccc(F)cc1)N2	64.6	–	–	–	–
C[C@H]1CCCCO[C@@H](CN(C)C(=O)c2ccncc2)[C@@H](C)CN([C@@H](C)CO)C(=O)c2cc(NS(=O)(=O)c3cn(C)cn3)ccc2O1	·	–	·	–	·

High-throughput results deposited in PubChem BioAssay by several laboratories.
